According to PubChem BioAssay AID1159580 (chemical genetic matrix, 2015):
About 2,000 (36%) of roughly 5,500 compounds were called active. Inconclusive results (about 18%) are left out. No stated cut-off is given here; in the data, active means normalized growth mostly below about 0.91 (no sharp cut-off); inconclusive means no clear call, values can overlap the other calls; inactive means mostly above about 0.92. This is one part of the list.

Assay: chemical genetic growth profiling, strain panel (AID 1159580);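 further: tested at 20 µM; growth read once vehicle control cultures reached saturation at 30 °C; 1 = growth at the plate median or of vehicle wells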
Details: S. cerevisiae deletion strains, growth OD

Measured: normalized growth

c1ccc(-c2cc3c(nn2)CCc2nonc2-3)cc1
inactive: locus YAL013W, strain DEP1, stronger effect = lower value 0.979 | locus YBR229C, strain ROT2, stronger effect = lower value 0.984 | locus YDL101C, strain DUN1, stronger effect = lower value 0.992 | locus YDL134C, strain PPH21, stronger effect = lower value 0.985 | locus YDR150W, strain NUM1, stronger effect = lower value 1.01 | locus YEL061C, strain CIN8, stronger effect = lower value 0.985 | locus YGR078C, strain PAC10, stronger effect = lower value 0.992 | locus YHR030C, strain SLT2, stronger effect = lower value 0.784 | locus YHR087W, strain rtc3, stronger effect = lower value 1.01 | locus YJL187C, strain SWE1, stronger effect = lower value 0.975 | locus YJR043C, strain POL32, stronger effect = lower value 0.984 | locus YJR075W, strain HOC1, stronger effect = lower value 0.966 | locus YLR039C, strain RIC1, stronger effect = lower value 1.04 | locus YLR058C, strain SHM2 (second series), stronger effect = lower value 0.978 | locus YLR085C, strain ARP6, stronger effect = lower value 0.886 | locus YLR262C, strain YPT6, stronger effect = lower value 1.02 | locus YML094W, strain GIM5, stronger effect = lower value 1.04 | locus YMR219W, strain ESC1, stronger effect = lower value 0.985 | locus YMR263W, strain SAP30, stronger effect = lower value 0.958 | locus YNL153C, strain GIM3, stronger effect = lower value 0.99 | locus YNL298W, strain CLA4 (second series), stronger effect = lower value 0.965 | locus YNL322C, strain KRE1, stronger effect = lower value 0.987 | locus YNR030W, strain Alg12, stronger effect = lower value 0.986 | locus YPL055C, strain LGE1, stronger effect = lower value 1.09 | locus YPL241C, strain CIN2, stronger effect = lower value 0.988 | locus YPR135W, strain CTF4, stronger effect = lower value 0.988
